Experimental data from PubChem BioAssay (NCI).
About 83,000 compounds went through this panel and 20% of them were active in at least one assay; those are over-represented in the sample as a whole.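 Method: cells in 96-well plates; compound added at one concentration; 48 h incubation; percent growth measured; values under 10 scored active.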 The source made the active and inactive calls.

Columns and labels:
Test in all cases: NCI-60 one-dose screen, 48 h (100 = growth as untreated, 0 = no growth, -100 = all killed)
Settings in all cases: 10 µM
[1] = tested on: DU-145 prostate
[2] = tested on: K-562 leukemia
[3] = tested on: MALME-3M melanoma
[4] = tested on: RXF 393 renal
[5] = tested on: SF-295 CNS
[6] = tested on: SF-539 CNS
[7] = tested on: UACC-257 melanoma
[8] = tested on: M14 melanoma
[9] = tested on: MDA-MB-231 breast
[10] = tested on: SF-268 CNS

Measured: growth

CCCCCCCCCCCCCC(=O)Oc1ccc[nH]c1=O
inactive: [1] 103% | [2] 90% | [3] 95.2% | [4] 113% | [5] 97.1% | [6] 99% | [7] 84.3% | [8] 101%

Nc1ncnc2c1nc(N)n2C1OC(CO)C(O)C1O (configuration not stated)
active: [1] -21.8% | [9] -16.9% | [4] -59.6% | [10] -57.8% | [5] -70.2% | [6] -94.4% | [7] -56.6% | [8] -85.6%
inactive: [2] 19.3%

CC(=O)NC(N)=S
inactive: [1] 107% | [2] 121% | [9] 115% | [4] 105% | [10] 110% | [5] 101% | [6] 107% | [7] 101% | [8] 127%

O=C1C=CC(=O)N1c1ccc(I)cc1Cl
active: [7] -2.76%
inactive: [1] 110% | [2] 114% | [9] 107% | [4] 110% | [10] 126% | [6] 97.1% | [8] 95.1%

O=c1[nH][nH]c(=O)c2cc([N+](=O)[O-])ccc12
inactive: [1] 126% | [2] 98.9% | [9] 106% | [4] 109% | [10] 111% | [5] 117% | [6] 108% | [7] 110% | [8] 99.9%

C[C@]12CC[C@@H]3c4ccc(OCC(=O)O)cc4CC[C@H]3[C@@H]1CCC2=O
inactive: [1] 109% | [2] 78.7% | [9] 101% | [4] 115% | [10] 91% | [5] 111% | [6] 97.5% | [7] 93.4% | [8] 97.2%

Cc1ccc(C)n1-c1ccsc1C(=O)NNC(=O)CCl
inactive: [1] 105% | [2] 96.3% | [3] 86.7% | [4] 101% | [5] 103% | [6] 101% | [7] 91.3% | [8] 77.8%

Cc1cc(N2CCC(N3CCCC3)CC2)nc(/N=C(\N)Nc2ccc(Cl)c(Cl)c2)n1
active: [2] -44.4% | [9] -58.1% | [4] -69.7% | [10] -4.09% | [5] -96.2% | [6] -84.7% | [7] -78.5% | [8] -85.9%
inactive: [1] 16.3%

CC(=O)OC(C(=O)O)c1ccccc1 (configuration not stated)
inactive: [1] 106% | [2] 108% | [9] 105% | [4] 112% | [10] 101% | [5] 113% | [6] 111% | [7] 106% | [8] 110%

CNC(=S)NC(C)(C)C
inactive: [1] 108% | [2] 103% | [3] 97.1% | [4] 112% | [5] 104% | [6] 99.9% | [7] 92.7% | [8] 98.8%

O=[N+]([O-])c1cccc2nsnc12
inactive: [1] 114% | [2] 111% | [9] 112% | [4] 118% | [10] 101% | [6] 108% | [7] 87.8% | [8] 101%

O=S(=O)(O)c1ccc(Cl)c(Cl)c1
inactive: [1] 120% | [2] 105% | [9] 108% | [4] 132% | [10] 113% | [5] 112% | [6] 107% | [7] 124% | [8] 101%

Cc1nc2ccccc2c(C(=O)O)c1O
inactive: [1] 127% | [2] 127% | [9] 101% | [4] 107% | [10] 110% | [6] 98.1% | [7] 96.7% | [8] 90.3%

CCCCC1(CC)COC(CCC)OC1 (configuration not stated)
inactive: [1] 102% | [2] 106% | [9] 106% | [4] 101% | [10] 98.6% | [5] 119% | [6] 98.3% | [7] 101% | [8] 99.7%

COc1ccccc1C1OC2=Nc3cc(C)c(C)cc3NC2C1=O (configuration not stated)
inactive: [1] 88% | [2] 97.7% | [3] 80.2% | [4] 78.3% | [5] 74.8% | [6] 91% | [7] 104% | [8] 84.2%

OCCN(CCO)C(=S)S
inactive: [1] 111% | [2] 111% | [3] 95.1% | [4] 113% | [5] 101% | [6] 106% | [7] 79.6%

Cc1ccc(C)n1-c1ccsc1C(=O)NNC(=O)C(Cl)Cl
inactive: [1] 109% | [2] 97.8% | [3] 93.2% | [4] 114% | [5] 101% | [6] 102% | [7] 98.2% | [8] 106%

CCCC(=O)Nc1ccc2c(c1)CN1C(=O)c3ccccc3C1=N2
inactive: [1] 101% | [2] 102% | [9] 103% | [4] 109% | [10] 101% | [5] 86.7% | [6] 89.6% | [7] 102% | [8] 113%

CCNc1nc2c(cnn2C)c(=O)[nH]1
inactive: [1] 113% | [2] 98.2% | [9] 110% | [4] 94.6% | [10] 104% | [5] 103% | [6] 104% | [7] 115% | [8] 99.3%

CCCCCC(C)(CC(=O)O)CC(=O)O
inactive: [1] 122% | [2] 106% | [9] 138% | [4] 101% | [10] 122% | [6] 105% | [7] 101% | [8] 109%

CC1(C)S(=O)(=O)OCCOS1(=O)=O
inactive: [1] 107% | [2] 100% | [3] 94.5% | [4] 114% | [5] 97.7% | [6] 100% | [7] 82.2% | [8] 100%

CC1=NN(c2ccccc2)C(=O)/C1=C\N1CC(=O)NC1=S
inactive: [1] 106% | [2] 104% | [9] 98.3% | [4] 108% | [10] 101% | [5] 104% | [6] 109% | [7] 90.6% | [8] 103%

C=CCc1cc(C(C)=O)cc(OC)c1O
inactive: [1] 105% | [2] 107% | [9] 92.1% | [4] 95.5% | [10] 96.8% | [5] 119% | [6] 125% | [7] 99% | [8] 105%

CN(c1ccccc1)c1ncnc2c1ncn2C
inactive: [1] 108% | [2] 103% | [9] 109% | [4] 122% | [10] 97.5% | [5] 109% | [6] 107% | [7] 87.9% | [8] 104%

CCCCCCCO
inactive: [1] 114% | [2] 106% | [9] 104% | [4] 97.3% | [10] 125% | [6] 89.5% | [7] 93.5%

CC(C)NC(=O)OCc1c(COC(=O)NC(C)C)c(-c2ccc(Cl)c(Cl)c2)n2c1SCC2
active: [4] 6.56%
inactive: [1] 41.6% | [2] 34.1% | [3] 62.9% | [5] 27.3% | [6] 32% | [7] 32.3% | [8] 50.3%

Cc1ccc(/C=C2\SC(=S)N(c3ccc(F)cc3)C2=O)o1
inactive: [1] 95.5% | [2] 77.8% | [3] 77% | [4] 75% | [5] 73% | [6] 73.9% | [7] 102%

Cc1ccc(N)cc1[N+](=O)[O-]
inactive: [1] 115% | [2] 108% | [9] 122% | [4] 114% | [10] 114% | [5] 105% | [6] 113% | [7] 98.7%

CCOC(=O)Nc1nn[nH]n1
inactive: [1] 108% | [2] 110% | [9] 104% | [4] 105% | [10] 100% | [5] 106% | [6] 97.7% | [7] 116% | [8] 95.3%

Cc1cc(OCCO)cc(C)c1Cl
inactive: [1] 117% | [2] 118% | [9] 114% | [4] 134% | [10] 109% | [5] 130% | [6] 111% | [7] 110% | [8] 112%

O=C(CCl)Nc1ccc2c(c1)C(=O)c1ccc(NC(=O)CCl)cc1C2=O
active: [1] -55.7% | [2] -14.9% | [9] -48.2% | [4] -86% | [10] -66.6% | [5] -22.6% | [6] -92.2% | [7] -12.2% | [8] -55.5%

O=C(N/N=C/c1ccccc1O)Nc1nn[nH]n1
inactive: [1] 116% | [2] 128% | [9] 102% | [10] 113% | [5] 102% | [6] 96.9% | [7] 104% | [8] 103%

Nc1ccccc1C(=O)Nc1ccc(Cl)cc1Cl
inactive: [1] 106% | [9] 84.4% | [4] 83.7% | [10] 101% | [6] 94.4% | [7] 86.5% | [8] 94.7%

CC(C)COC(=O)COC(=O)OCCOCCOC(=O)OCC(=O)OCC(C)C
inactive: [1] 95.3% | [3] 104% | [9] 113% | [4] 103% | [10] 93.5% | [5] 115% | [6] 80.5% | [7] 103%

CC(C)(C)c1cc(O)c(C(C)(C)C)cc1O
inactive: [1] 108% | [2] 96.7% | [9] 88.9% | [10] 95.8% | [5] 85.7% | [6] 86.1% | [7] 85.6% | [8] 103%
